Shiga inhibitor = A qHTS for Small Molecule Inhibitors of Shiga Toxin; 290,000 compounds, 9.2% hits; Vero cells, Shiga toxin protein synthesis inhibition reporter; inhibition, % at 38.7 µM; in the data active = inhibition mostly above about 28%, no sharp cut-off; inactive = mostly below about 43%
NS1 function inh = qHTS Assay for Inhibitors of Influenza NS1 Protein Function | Potency, µM (titrated, usually from 46.1 µM) | 270,000 compounds, 0.4% hits | AID 2326, 2010; note: actives are rising curves; nearly all actives have a fitted effect of over 50% in size
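A cell-based growth assay was used: compounds that relieve NS1-induced slow growth of budding yeast raise OD600. Assay medium was yeast nitrogen base with ammonium sulphate and -URA supplement, pH 6.0, with 2% galactose.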
LmPK inhibitor = qHTS Assay for Inhibitors of Leishmania Mexicana Pyruvate Kinase (LmPK) | Potency, µM (doses to about 57.5 µM), hits mostly inhibitors | AID 1721, 2009 | Q27686 | purified LmPK, Kinase-Glo ATP luminescence, 1 h | 290,000 compounds, 0.37% hits; active = well fitted curve in the direction sought with a large enough effect; inconclusive = small, poorly fitted or top-dose-only effect, or another doubt; inactive = no such curve, though single readings can be large; an effect the other way counts as inactive or inconclusive
Target sequence (Q27686 whole entry, looked up): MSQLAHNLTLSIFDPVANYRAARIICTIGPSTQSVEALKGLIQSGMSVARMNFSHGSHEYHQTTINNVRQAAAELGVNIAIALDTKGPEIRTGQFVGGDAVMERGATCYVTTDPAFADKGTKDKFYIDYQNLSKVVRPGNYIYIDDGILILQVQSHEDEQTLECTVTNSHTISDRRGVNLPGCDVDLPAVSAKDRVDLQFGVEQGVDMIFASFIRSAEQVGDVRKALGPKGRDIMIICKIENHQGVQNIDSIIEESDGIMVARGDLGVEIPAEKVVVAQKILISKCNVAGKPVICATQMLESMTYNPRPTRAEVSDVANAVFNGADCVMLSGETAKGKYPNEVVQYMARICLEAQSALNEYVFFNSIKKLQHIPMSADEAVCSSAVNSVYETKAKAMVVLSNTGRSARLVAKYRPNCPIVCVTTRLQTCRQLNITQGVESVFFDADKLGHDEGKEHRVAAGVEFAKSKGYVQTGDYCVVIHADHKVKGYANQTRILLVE
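0.1 nM LmPK, 0.5 mM PEP, 0.1 mM ADP; 50 mM imidazole pH 7.2, 7 mM MgCl2, 50 mM KCl; 1 h RT. Kinase-Glo luminescence readout, normalized to no-enzyme (full inhibition) and uninhibited wells.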
CHX counter = Cycloheximide Counterscreen for Small Molecule Inhibitors of Shiga Toxin; AID 2314, 2010; cell reporter, cycloheximide protein synthesis inhibition counterscreen; max response, %; 300,000 compounds, 12% hits; in the data active = max response mostly above about 13%, no sharp cut-off; inactive = mostly below about 14%; note: read at 38.3 µM for the half of the compounds with a filed dose
Tb PYK inh = qHTS of Trypanosoma Brucei Inhibitors; Potency, µM (titrated, usually from 76.8 µM), most hits filed as inhibitors; 410,000 compounds, 0.12% hits; TbPYK enzyme, Kinase-Glo Plus ATP luminescence, 45 min; AID 624173, 2012; active = well fitted curve in the direction sought with a large enough effect; inconclusive = small, poorly fitted or top-dose-only effect, or another doubt; inactive = no such curve, though single readings can be large; an effect the other way counts as inactive or inconclusive; note: nearly all actives have a fitted effect of over 50% in size
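Readout: single end-point luminescence (Kinase-Glo Plus, 10 min). Reaction conditions were TbPYK/substrate plus 130 uM ADP, 45 min at RT, pH 7.2 TEA buffer. No-enzyme wells served as controls, and data were normalized before concentration-response fitting.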
SARS PLP yeast = qHTS of Yeast-based Assay for SARS-CoV PLP | AID 485353, 2010 | Potency, µM (top dose mostly 32.9 µM), hits mostly activators | 330,000 compounds, 0.19% hits | S. cerevisiae expressing SARS-CoV PLpro, growth rescue; note: nearly all actives have a fitted effect of over 55% in size
Each line names hits and unclear results; the compound was inactive in the other large screens. Many of the other results were omitted from the sample, so hits are more common in it than they were. Unless noted, calls come from the whole dose curve.

Cc1ccc(OCC(=O)N(Cc2ccccc2)C(C)(C)C)c([N+](=O)[O-])n1	none
COc1cc(C(=O)N/N=C/c2cn(Cc3cccc(F)c3)c3ccccc23)ccc1O	none
CCOc1ccccc1NC(=O)Cn1c(=O)n(-c2ccc(F)cc2)c(=O)c2c3c(sc21)CN(C(C)=O)CC3	none (no result: Shiga inhibitor, NS1 function inh, LmPK inhibitor, CHX counter, SARS PLP yeast)
N#CCC(=O)N/N=C/c1c(-c2ccccc2)n(-c2ccccc2)c2ccccc12	none
COCCNC(=S)N/N=C(\C)c1cc2ccccc2o1	Shiga inhibitor 25, SARS PLP yeast inconclusive
CNc1ccc(-c2nc3ccccc3s2)cc1	none (no result: NS1 function inh, LmPK inhibitor, Tb PYK inh, SARS PLP yeast)
Cc1nc2c(ccc3c([N+](=O)[O-])cccc32)c(C)c1C	CHX counter 36.7 (no result: NS1 function inh)
Cc1ccc(NC(=O)Cc2ccccc2)c(C)c1	none (no result: Tb PYK inh)
COc1ccccc1C(=O)OCc1c(F)cccc1Cl	none
COc1cc(NC(=O)c2cccnc2)ccc1-c1cc2ccccc2oc1=O	none (no result: NS1 function inh, Tb PYK inh)
COc1ccc2oc(C(=O)c3ccccc3)c(N)c2c1	Shiga inhibitor 135, CHX counter 65
N#C/C(=C\c1ccc(OC(=O)c2cccs2)cc1)c1nc2ccccc2[nH]1	Shiga inhibitor 144.7, CHX counter 57.9
Cc1ccc(NC(=O)c2ccc3ccccc3n2)cc1S(=O)(=O)N(C)C	Shiga inhibitor 79, CHX counter 27 (no result: NS1 function inh)
Cc1cn2c(=O)cc(COc3ccccc3NC(=O)c3ccc(Cl)cc3)nc2s1	none (no result: Shiga inhibitor, NS1 function inh, LmPK inhibitor, CHX counter, SARS PLP yeast)
Cc1cc(O)c2c(c1)C(=O)[C@@]13Oc4c5c(c(O)c6c(O)cc(C)cc46)C(=O)C[C@H](O)[C@H]5[C@@H]1[C@@H](O)CC(=O)C3=C2O	none (no result: Shiga inhibitor, NS1 function inh, LmPK inhibitor, CHX counter, SARS PLP yeast)
O=C(Nc1cnc2sccn2c1=O)c1ccccc1Cl	LmPK inhibitor inconclusive, CHX counter 40
Cc1ccc(C(=O)Nc2ccc3c(c2)nc2n3CCSC2)cc1	CHX counter 31
O=c1oc(-c2ccc(Br)cc2)nc2ccccc12	CHX counter 26 (no result: Shiga inhibitor)
O=C(O)Cn1cc(/C=c2/sc3nc4ccccc4n3c2=O)c2ccccc21	Shiga inhibitor 115.5, CHX counter 36.9 (no result: NS1 function inh)
C/C(=N\O)c1ccc2c3ccccc3n(C)c2c1	Shiga inhibitor 105, CHX counter 46
COc1ccc(/C=C2/SC(=O)NC2=O)cc1	Shiga inhibitor 52, LmPK inhibitor inconclusive, CHX counter 39
O=C(Nc1nnc(-c2cccs2)o1)c1cccc(Oc2ccccc2)c1	none
CSc1nsc(SCC(=O)Nc2nncs2)n1	none (no result: NS1 function inh)
CCOC(=O)c1ccc(Oc2ccc(C(F)(F)F)cn2)cc1	CHX counter 29 (no result: NS1 function inh)
Cc1ccc2c(c1)c(-c1csc(N)n1)c(C)n2C	none
Cc1ccc(-c2nsc(SCC(=O)Nc3ccc4c(c3)OCO4)n2)cc1	Shiga inhibitor 23.8, CHX counter 18.2
C/C(=N/NC(=O)c1cc(C(C)C)[nH]n1)c1cccs1	LmPK inhibitor inconclusive
CCCCOC(=O)Nc1nnc(CC)s1	Shiga inhibitor 56, CHX counter 43
CC(=O)c1ccc(N2CCN(c3ncnc4c3c(-c3ccccc3)cn4-c3ccc(Cl)cc3)CC2)cc1	none (no result: Shiga inhibitor, NS1 function inh, LmPK inhibitor, CHX counter, SARS PLP yeast)
CC(=O)NC(=O)c1cnn(-c2ccccc2)c1N	none
O=C(Cc1ccccc1)Nc1nnc(-c2cccs2)s1	CHX counter 25
Cn1cnnc1SCc1ccc(C(=O)N/N=C(\CCC(=O)O)c2ccc(C(C)(C)C)cc2)cc1	Shiga inhibitor 32, CHX counter 14, Tb PYK inh inconclusive
O=C(O)c1cccc(N/N=C/c2ccc(-c3ccccc3)cc2)c1	Shiga inhibitor 191, CHX counter 67 (no result: NS1 function inh)
CC(C)=CC(=O)NCCc1ccccc1	Shiga inhibitor 92.6, CHX counter 45.4 (no result: SARS PLP yeast)
COc1ccc(NC(=O)CN(C)C(=O)CN2C(=O)C3CCCCC3C2=O)cc1 (stereo not drawn)	none (no result: Shiga inhibitor, NS1 function inh, LmPK inhibitor, CHX counter)
Cc1cc(-c2ccccc2)n2ncc(-c3ccccc3)c2n1	Shiga inhibitor 97, CHX counter 47
Cc1cc2n(n1)CCCN2C(=O)Nc1ccc(F)c(Cl)c1	none (no result: Shiga inhibitor, NS1 function inh, LmPK inhibitor, CHX counter, SARS PLP yeast)
CN(C)c1cc2c(c(N(C)C)c1)C(=O)c1ccccc1C2=O	CHX counter 39
CCc1ccccc1NC(=O)NC(CC)Cn1nnc2ccccc2c1=O (stereo not drawn)	none (no result: Shiga inhibitor, NS1 function inh, LmPK inhibitor, CHX counter, SARS PLP yeast)
COc1ccc(Br)c(C(=O)Nc2nc3ccccc3[nH]2)c1	Shiga inhibitor 69, NS1 function inh inconclusive, CHX counter 54
O=C(NCc1ccc(Cl)c(Cl)c1)c1ccc2c(c1)OCO2	none
CC(C)OC(=O)c1cccc(-c2ccc(C=O)o2)c1	Shiga inhibitor 80, CHX counter 77
